Out of some 310,000 compounds screened, about 14,000 (4.5%) showed an effect of 50% or more. The effect is printed as a negative number. The sample holds strong results, similar compounds and a random draw of the others, so the mix is not that of the screen.
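Further: peak tail current of the secondary pulse compared with the same well before compound.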

This assay deals with human ether-à-go-go-related gene (hERG) potassium channel (human, UniProt Q12809). Briefly: primary screen, population patch clamp on CHO cells stably expressing hERG; higher = less effect of the substance.
human ether-à-go-go-related gene (hERG) potassium channel, sequence (Q12809 whole entry, looked up): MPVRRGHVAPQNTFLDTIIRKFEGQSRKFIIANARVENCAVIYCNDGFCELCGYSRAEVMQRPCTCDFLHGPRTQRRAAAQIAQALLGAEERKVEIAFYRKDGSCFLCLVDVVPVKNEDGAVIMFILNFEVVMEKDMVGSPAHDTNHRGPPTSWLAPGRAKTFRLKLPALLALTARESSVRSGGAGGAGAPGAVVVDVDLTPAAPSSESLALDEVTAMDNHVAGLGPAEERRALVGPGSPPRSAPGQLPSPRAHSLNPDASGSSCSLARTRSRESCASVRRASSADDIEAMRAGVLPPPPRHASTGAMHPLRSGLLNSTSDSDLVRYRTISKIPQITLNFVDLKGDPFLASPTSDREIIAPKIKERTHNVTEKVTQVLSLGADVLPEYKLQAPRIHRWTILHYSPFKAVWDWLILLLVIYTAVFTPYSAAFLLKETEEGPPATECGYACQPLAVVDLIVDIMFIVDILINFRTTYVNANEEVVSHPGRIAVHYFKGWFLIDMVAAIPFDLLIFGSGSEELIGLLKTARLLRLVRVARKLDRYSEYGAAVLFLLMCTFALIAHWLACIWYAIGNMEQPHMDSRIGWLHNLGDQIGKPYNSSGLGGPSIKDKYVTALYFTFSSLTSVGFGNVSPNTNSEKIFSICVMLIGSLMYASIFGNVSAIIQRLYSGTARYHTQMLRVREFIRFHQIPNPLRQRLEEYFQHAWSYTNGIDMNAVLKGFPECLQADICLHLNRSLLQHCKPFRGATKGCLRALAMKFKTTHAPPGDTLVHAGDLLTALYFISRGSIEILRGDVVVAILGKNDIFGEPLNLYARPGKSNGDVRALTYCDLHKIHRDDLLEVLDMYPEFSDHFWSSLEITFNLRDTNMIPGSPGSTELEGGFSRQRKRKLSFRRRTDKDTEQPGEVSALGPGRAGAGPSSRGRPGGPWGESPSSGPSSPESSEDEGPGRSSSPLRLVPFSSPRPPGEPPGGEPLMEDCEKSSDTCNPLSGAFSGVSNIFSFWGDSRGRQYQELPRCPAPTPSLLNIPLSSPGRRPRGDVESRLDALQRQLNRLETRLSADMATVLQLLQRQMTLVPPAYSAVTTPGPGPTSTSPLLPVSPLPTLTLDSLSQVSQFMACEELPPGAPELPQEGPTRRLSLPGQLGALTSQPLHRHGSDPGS
Consider `CCN1CCN(c2nc(Nc3ccc(OC)cc3)nc(N)c2[N+](=O)[O-])CC1`, for which the “hERG current change (%, negative = inhibition) at 10uM” value stood at -32.2%.

`O=C(CN(Cc1ccccc1F)C(=O)c1ccco1)NCc1ccc(F)cc1`: the “hERG current change (%, negative = inhibition) at 10uM” value is recorded as -50.7%.

Take `COc1ccc(/C=N/c2nc3ccccc3n2CCN2CCCCC2)cc1OC`: the “hERG current change (%, negative = inhibition) at 10uM” value was -14.3%.

On to `COc1ccc(CC(=O)NCC2CCCN(Cc3ccc(SC)cc3)C2)cc1` (stereo not drawn), for which the “hERG current change (%, negative = inhibition) at 10uM” value is -67.5%.

As to `COc1ccc2c(c1OC)C(C1c3c(cc4c(c3OC)OCO4)CCN1C)OC2=O` (stereo not drawn), the “hERG current change (%, negative = inhibition) at 10uM” value worked out at -7.14%.

Turning to `CCc1cccc2c(C(=O)COC(=O)c3ccccc3)c[nH]c12`, the “hERG current change (%, negative = inhibition) at 10uM” value is recorded as 11.7%.

As for `CN(C)c1ccc(/C=C2\C(=N)N3N=C(CC(=O)N4CCCC4)SC3=NC2=O)cc1Br`, the “hERG current change (%, negative = inhibition) at 10uM” value was 4.09%.

As for `COc1ccc(S(=O)(=O)N(CC(=O)NC2CC3CCC2C3)c2ccccc2OC)cc1` (stereo not drawn), the “hERG current change (%, negative = inhibition) at 10uM” value came out at -25%.

Regarding `CCCn1c(NCc2ccc(N(C)C)cc2)nc2ccccc21`, the “hERG current change (%, negative = inhibition) at 10uM” value is -40.2%.

Consider `CCOC(=O)c1cnn(-c2ccc(C)cc2)c1N`, for which the “hERG current change (%, negative = inhibition) at 10uM” value is -1.1%.

On to `Cc1cc(CNC(=O)c2cccnc2Cl)c2ccccc2n1`, for which the “hERG current change (%, negative = inhibition) at 10uM” value is listed as -2.82%.

Regarding `CCOC(=O)N1CCC(N2CCCC(C(=O)c3cccc(OC(C)C)c3)C2)CC1` (stereo not drawn), the “hERG current change (%, negative = inhibition) at 10uM” value is reported as -76.8%.

On to `COc1c(C)cc(C(=O)C2CCCN(S(=O)(=O)c3c(C)noc3C)C2)cc1C` (stereo not drawn), for which the “hERG current change (%, negative = inhibition) at 10uM” value is on record as -2.78%.

`CCN1CCN(c2ccc(NC(=O)c3cccc(F)c3)cc2Cl)CC1`: the “hERG current change (%, negative = inhibition) at 10uM” value is given as -75.2%.

With `Cc1oc2ccc(O)c(CN3CCOCC3)c2c1C(=O)c1ccc(Cl)cc1`, the “hERG current change (%, negative = inhibition) at 10uM” value is recorded as -41%.

For `COc1ccc2cc(CN(CCc3ccccc3)Cc3nnnn3Cc3ccco3)c(=O)[nH]c2c1`, the “hERG current change (%, negative = inhibition) at 10uM” value is -29.7%.

With `COc1cccc(N2CCN(C3CC(=O)N(c4cccc(Cl)c4)C3=O)CC2)c1` (stereo not drawn), the “hERG current change (%, negative = inhibition) at 10uM” value is reported as -14.4%.

Take `O=C(CCNNC(=O)c1ccncc1)NCc1ccccc1`: the “hERG current change (%, negative = inhibition) at 10uM” value was 9.98%.

Take `CC(C)(C)c1ccc(CS(=O)CC(O)CO)cc1` (stereo not drawn): the “hERG current change (%, negative = inhibition) at 10uM” value is recorded as 19.3%.

Regarding `CC(=O)c1ccc(NC(=S)N(CCCN(C)C)Cc2ccccc2)cc1`, the “hERG current change (%, negative = inhibition) at 10uM” value is listed as -53.3%.

As for `CN(Cc1cn(C)nc1-c1ccc(Oc2ccccc2)cc1)Cc1cnc2ccccn12`, the “hERG current change (%, negative = inhibition) at 10uM” value is -54%.

For the compound `O=C(NC1CCN(Cc2ccc3ccccc3c2)CC1)c1ccccc1`, the “hERG current change (%, negative = inhibition) at 10uM” value is given as -66.3%.

Consider `CCn1c(C(C)NC(=O)Cc2ccccc2)nc2ccccc21` (stereo not drawn), for which the “hERG current change (%, negative = inhibition) at 10uM” value is -2.26%.

Consider `Cc1cccc(CN2CCCC(C(=O)N3CCCCC3)C2)c1.O=C(O)C(=O)O` (stereo not drawn), for which the “hERG current change (%, negative = inhibition) at 10uM” value is on record as 15.5%.

As to `COc1ccc2c(c1)O[C@@H](c1cccc(C(F)(F)F)c1)[C@H](OC(=O)NCCc1ccc(OC)c(OC)c1)C2=O`, the “hERG current change (%, negative = inhibition) at 10uM” value is recorded as -0.231%.

For `CCOC(=O)c1ccc2c(c1)nc(SC(C)C(=O)NCC1CCCO1)n2CC` (stereo not drawn), the “hERG current change (%, negative = inhibition) at 10uM” value is on record as -18.9%.

On to `COc1cc(CN2CCC(n3nccc3NC(=O)C3CCOC3)CC2)ccc1F` (stereo not drawn), for which the “hERG current change (%, negative = inhibition) at 10uM” value is given as -6.78%.

As for `COc1ccc(CN2CCSCC2)cc1O`, the “hERG current change (%, negative = inhibition) at 10uM” value is 14.4%.

With `CCOC(=O)C1CCN(CC(O)COCc2ccc(Cl)cc2)CC1.Cl` (stereo not drawn), the “hERG current change (%, negative = inhibition) at 10uM” value is listed as -79.2%.

For the compound `C/C(=N\NC(=S)NC(C)C)c1ccc2c(c1)OCCO2`, the “hERG current change (%, negative = inhibition) at 10uM” value is reported as -63.6%.

Take `OC(CCc1ccncc1)COc1ccccc1` (stereo not drawn): the “hERG current change (%, negative = inhibition) at 10uM” value is reported as 3.52%.

As to `Cc1nc([N+](=O)[O-])cn1CC(O)c1ccc(-c2ccccc2)cc1` (stereo not drawn), the “hERG current change (%, negative = inhibition) at 10uM” value worked out at -44.3%.

In the case of `CC(Sc1nncn1C)C(=O)NCc1ccc2c(c1)OCO2` (stereo not drawn), the “hERG current change (%, negative = inhibition) at 10uM” value worked out at 34.9%.

`O=C(NCC(c1ccco1)N1CCOCC1)c1cccc([N+](=O)[O-])c1` (stereo not drawn): the “hERG current change (%, negative = inhibition) at 10uM” value is recorded as 12.7%.

Turning to `Cl.c1ccc(CN(CC2=NCCN2)c2ccccc2)cc1`, the “hERG current change (%, negative = inhibition) at 10uM” value is listed as -29.7%.

With `CN(Cc1cn(-c2ccccc2)nc1-c1ccc2c(c1)OCO2)Cc1nccn1C`, the “hERG current change (%, negative = inhibition) at 10uM” value was -16.1%.

In the case of `COc1ccccc1CNC(=O)Cn1cc([N+](=O)[O-])ccc1=O`, the “hERG current change (%, negative = inhibition) at 10uM” value was 15.2%.

For `CCN(CC)S(=O)(=O)c1cc(OC)c(C)cc1C`, the “hERG current change (%, negative = inhibition) at 10uM” value is -5.58%.

As for `O=C(CSc1n[nH]c(-c2ccco2)n1)Nc1sc2c(c1C(=O)Nc1ccccc1)CCCC2`, the “hERG current change (%, negative = inhibition) at 10uM” value is -41%.

As to `CCc1ccc(CNCc2cccs2)cc1.Cl`, the “hERG current change (%, negative = inhibition) at 10uM” value is -22.9%.

On to `O=C(COC(=O)CNC(=O)c1ccccc1)NCCc1ccccc1`, for which the “hERG current change (%, negative = inhibition) at 10uM” value was 4.17%.

`Cc1ccc2c(c1)CCCN2C(=O)c1ccc2c(c1)OCO2`: the “hERG current change (%, negative = inhibition) at 10uM” value is -4.53%.

For the origin of these results see paper PMC4336329 (PLoS ONE, 2015).
